Test results: PubChem BioAssay AID1117361 (Southern Research Institute, 2015)
Among all 3,600 compounds or so, about 900 (25%) were called active. These entries were drawn from the full list. Measured potencies and affinities stand elsewhere. Values without a mark were called inactive. How the calls were made is not given here.

The molecules below were run against Protein Tat (Human immunodeficiency virus type 1 group M subtype B (isolate HXB2)) (UniProt P04608) (assay: HIV-1 Tat–TAR interaction blockers – biochemical, fluorescence polarization, FAM-labeled TAR RNA, counter-screen for Vif-APOBEC3G degradation inhibitor project, dose response (AID 1117361)). Conditions: Tat-TAR RNA binding; series mostly up to 100 µM; inhibition: at the top concentration.

SMILES	inhibition	outcome
Cc1ccccc1-c1nc(CN2CCC(C(=O)N3CCN(c4ccccn4)CC3)CC2)c(C)o1	13.6%	
COc1ccc(-c2cc(-c3ccccc3)c(C#N)c(S(C)=O)n2)cc1 (stereo not given)		inactive
Cc1cccc(C)c1NC(=O)c1ccc(-n2cnnn2)cc1	22.5%	
COc1ccc(C2=NOC(C(=O)NCc3cccs3)C2)cc1OC (stereo not given)		inactive
Cc1cccc(N2C(=O)CN=C2Nc2nc(C)cc(C)n2)c1	4.73%	
COc1ccc(/C=N/OCC(=O)Nc2cc(C)on2)cc1OC		inactive
COC(=O)C1CCN(c2ccc([N+](=O)[O-])cc2)CC1		inactive
O=C(Nc1ccc(N2CCCCC2)cc1)c1cc([N+](=O)[O-])cc([N+](=O)[O-])c1		inactive
CC1(C)Cc2ccccc2C(/C(=N/O)C(N)=O)=N1		inactive
COc1ccc2cnn(CCOc3cc(C)ccc3C(C)C)c(=O)c2c1OC	1.65%	
Cc1nc(N(C)C)c2sc(=S)n(C)c2n1		inactive
Cc1cccc(NC(=O)CSc2nnc(CCC(=O)Nc3ccc(C)c(Cl)c3)n2C)c1	4.34%	
CCCCc1nccn1CCn1ccnc1CCCC	6.14%	
CCc1ccc(C2C(C(C)=O)=C(C(=O)OC)Nc3nnnn32)cc1 (stereo not given)	7.5%	
COC(=O)COc1ccc(S(=O)(=O)Nc2ccc(C(N)=O)cc2)cc1C		inactive
COc1ccc(S(=O)(=O)Nc2cc(SCC(=O)O)c(O)c3ccccc23)cc1	0.33%	
CCc1ccc(CCC(=O)Nc2ccc(S(N)(=O)=O)cc2)o1	17.6%	
Cc1onc(-c2ccccc2)c1CNC(=O)C1COc2ccccc2O1 (stereo not given)		inactive
CCc1cccc(NC(=O)Cn2ncn3c(cc4ccccc43)c2=O)c1	8.11%	
O=S(=O)(c1ccc(OCc2nc3ccccc3s2)c(Cl)c1)N1CCOCC1	4.09%	
COc1ccc(C(=O)N2CC3(C)CC2CC(C)(C)C3)cc1 (stereo not given)	2.03%	
Cc1ccc(OCCN2CCCCCC2)c(C)c1	2.73%	

SMILES	inhibition	outcome
CCn1c(C)nc2cc(C(=O)NNC(=O)CCC3CCCCC3)ccc21		inactive
CN(C)S(=O)(=O)c1ccc(NC(=O)c2cc3ccccc3o2)cc1		inactive
CCN(CC)S(=O)(=O)c1cccc(NN=c2c(=O)c3ccccc3c2=O)c1	11.6%	
COc1cccc(/C=N/NC(=O)c2cnccn2)c1O	10.7%	
Cc1c(/C=N\NC(=O)c2csc3ccccc23)cnn1C		inactive
Cc1cccc(N/C=C/C(=C(C#N)C#N)N(C)C)c1	16.2%	
Cc1cc(SCC(=O)N/N=C/c2ccc(O)c(O)c2O)c(C)cc1Br	0.33%	
CC1CCCCC1NC(=S)Nc1cccc(S(=O)(=O)N(C)C)c1 (stereo not given)		inactive
CNC(=O)CN(C)S(=O)(=O)c1ccc(F)cc1		inactive
C=CCSc1nnc(NC(=O)CSc2nnc(C)s2)s1		inactive
COc1ccc(C(=O)n2nc(-c3ccccc3)nc2SC)cc1	5.41%	
CCOc1ccc(NC(=O)C2CCCN(S(=O)(=O)c3c(C)n[nH]c3C)C2)cc1 (stereo not given)	0.82%	
CCCNC(=O)Cn1c2ccccc2c2nc(=O)cc(C)n21	4.73%	
CCOC(=O)c1c(C)[nH]c(C(=O)CSc2nnc(C3CC3)n2N)c1C	3.38%	
CN(C)S(=O)(=O)N1CCN(c2ccc(Cl)cc2)CC1		inactive
CCCC(=O)NC(C)C(c1cccs1)N1CCN(C)CC1 (stereo not given)	9.69%	
Cc1ccc(S(=O)(=O)N(C)c2ccccc2C(=O)N2CCCC2)cc1	1%	
COc1cc(C(=O)NNC(=S)NCc2ccco2)cc(OC)c1OC	21.4%	
O=C(Cc1ncn[nH]1)NCCc1ccccc1	2.7%	
CC(C)(C)c1ccc(S(=O)(=O)NCc2ccc(C(=O)NCc3ccccn3)cc2)cc1		inactive
CCS(=O)(=O)N1CCC(C(=O)NCc2ccccn2)CC1	5.41%	
O=C(NCCc1ccccc1)c1ccc2c(c1)N(Cc1ccccc1)C(=O)CS2=O (stereo not given)	4.05%	

SMILES	inhibition	outcome
COc1ccc(CCNC(=O)Cn2nnc(-c3cccc(OC)c3OC)n2)cc1OC	5.46%	
O=C(NCc1ccco1)c1ccc2snnc2c1	6.82%	
COc1ccc(C(=O)NCc2cccnc2)cc1OC	2.03%	
O=C(CCS(=O)(=O)c1cccs1)Nc1ccc(C(=O)NCc2ccccc2)cc1		inactive
CC(c1nnc(SCn2nnc3ccccc3c2=O)n1-c1ccc(Cl)cc1)N(C)C (stereo not given)	8.11%	
COc1cccc(-c2nc(CS(=O)(=O)CC(=O)NC3CC3)c(C)o2)c1	6.35%	
CCOc1ccc(N2CC(C(=O)NCC(=O)Nc3ccc(F)c(F)c3F)CC2=O)cc1 (stereo not given)	4.12%	
NS(=O)(=O)c1ccc(NC(=O)c2ccccc2C(=O)N2CCCCC2)cc1	8.11%	
CCN(C(=O)CCc1nc(-c2ccccc2F)no1)c1cc(OC)ccc1OC		inactive
COc1ccccc1NC(=O)COC(=O)c1cc2c(s1)CCC2	23.1%	
CCOC(=O)c1cccc2c(=O)c(C(=O)c3ccc(Cl)cc3)c(C(=O)OC)[nH]c12	3.3%	
C/C(=N\OC(=O)c1ccc(F)cc1)c1sc(-c2ccccc2)nc1C		inactive
CC1CCc2cc(F)ccc2N1C(=O)C1(C)CC1(Cl)Cl (stereo not given)	8.11%	
C/C(=N\O)C(=O)NCc1ccccn1	23.2%	
O=C(NCc1ccccn1)c1ccc(Cn2cc(Br)cn2)o1	29.3%	
O=C(NC1=CC(=O)c2ccccc2C1=O)c1ccccc1		inactive
Cc1ccc(NC(=O)CNC(=O)COc2ccccc2)nc1		inactive
COc1ccc2cc(C(=O)N3CCOCC3)sc(=O)c2c1OC	10.2%	
COc1ccc(/C=C/C(=O)NC(=S)Nc2ccccn2)cc1		inactive
COc1ccc(OC)c(/C(O)=C/C(=O)C(=O)Nc2ccccc2OC)c1	16.2%	
COc1ccccc1/C=C/C=C1N=C(/C=C/c2ccc(Cl)cc2)OC/1=O		inactive
COc1ccc(/C=C(/NC(C)=O)C(=O)O)cc1	0.68%	

SMILES	inhibition	outcome
CN1C(=O)CC(N2CCN(C(=O)c3ccccc3)CC2)C1=O (stereo not given)	6.76%	
Cc1cc(-n2ccnc2)n2c(nc3ccccc32)c1C#N	15%	
COc1cc(-n2cnnn2)ccc1S(=O)(=O)N1CCOCC1	3.01%	
CCCn1c(=O)c(-c2ccccc2)c(O)c2ccccc21	12.8%	
O=C1c2ccccc2S(=O)(=O)N1CC(O)COc1ccc(Br)cc1 (stereo not given)		inactive
CCOC(=O)C1C(c2ccc(O)c(OCC)c2)NC(=S)NC1(O)C(F)(F)F (stereo not given)		inactive
CS(=O)(=O)c1ccc(Cl)c(NC(=O)COC(=O)COc2ccc3c(c2)CCC3)c1		inactive
COc1ccc(CNC(=O)CN(CC2CCCO2)C(=O)CNS(=O)(=O)c2ccc(C)cc2)cc1 (stereo not given)		inactive
COc1ccc(OC)c(/C(O)=C/C(=O)C(=O)Nc2cc(C)ccc2OC)c1	1.35%	
COc1cccc(CNC(=O)Cn2c(=O)oc3ccccc32)c1OC		inactive
COc1ccc(OC)c(NC(=O)c2[nH]c(C)c(C(C)=O)c2C)c1	29.1%	
COc1ccc(CC(=O)OCc2cc3ccc(C)cc3[nH]c2=O)cc1	12.8%	
N=c1sccn1CC(=O)Nc1ccc2c(c1)CCC2		inactive
COc1ccc(OC)c(C2C(C(=O)c3cc4ccccc4o3)=C(O)C(=O)N2c2cc(C)on2)c1 (stereo not given)	18.4%	
CCC(C)NC(=S)NNC(=O)c1ccc(C(C)(C)C)cc1 (stereo not given)	13.7%	
Cc1cc2c(=Cc3ccc(N(C)C)cc3)c3ccccc3n2[n+]1C	10.3%	
Oc1cccc(/C=N/NC(=S)NCCN2CCOCC2)c1O		inactive
COc1cccc(C=Nc2cc(C(C)C)c(O)cc2C)c1O		inactive
COc1cccc(CC(NC(C)=O)C(=O)NC2CCN(S(=O)(=O)c3ccc4ccccc4c3)CC2)c1 (stereo not given)	4.73%	
COc1ccccc1N1CCN(CC(O)COCCOc2ccc(Br)cc2)CC1 (stereo not given)	6.6%	
CC(=O)Nc1ccc(C(=O)Nc2cccc(-c3cnc4ccccc4n3)c2)cc1	9.9%	
CC(=O)Nc1ccc(N/C=C/C(=O)C(C)(C)C)cc1	3.38%	

SMILES	inhibition	outcome
Cc1ccc(NC(=O)c2ccc(Cl)c(N3C(=O)C=CC3=O)c2)cc1	8.87%	
Cc1cc(C)c(C)c(OCCCOc2cccc3cccnc23)c1		inactive
Cc1nnc(SCC(=O)N2CCN(c3ccccc3)CC2)n1C1CC1		inactive
COc1ccc(/C=N/NC(=O)c2ccc3ccccc3c2)cc1OS(=O)(=O)c1ccc(NC(C)=O)cc1	4.05%	
COC(=O)c1sccc1NC(=O)c1cc(-c2ccc(C)cc2C)nc2ccccc12	3.41%	
Cc1ccc(C(=O)N/C(=C/c2cccnc2)C(=O)NCc2ccco2)cc1		inactive
O=C(CNC(=O)/C(=C\c1ccccc1)NC(=O)c1ccc(Br)cc1)OCc1ccccc1	3.41%	
O=C(NCC1CCCO1)c1ccc(CS(=O)(=O)Cc2ccc(F)cc2)o1 (stereo not given)	2.03%	
Cc1cc(C(F)(F)F)n2nc(C(=O)O)c(Cl)c2n1	1.35%	
O=C1NC(=Nc2ccc(F)cc2)SC1Cc1ccc(F)cc1 (stereo not given)		inactive
COc1ccc(NC(=O)/C(C#N)=C\c2cc(C)n(-c3ccc(Oc4ccc([N+](=O)[O-])cn4)cc3)c2C)cc1		inactive
O=C(O)c1ccc(S(=O)(=O)c2ccc([N+](=O)[O-])cc2[N+](=O)[O-])cc1		inactive
CCCN(CCC)S(=O)(=O)c1cc(Br)cc2c1N(C(=O)CC)CC2	4.05%	
O=C1CCCC(NCCCCCCNC2=C([N+](=O)[O-])C(=O)CCC2)=C1[N+](=O)[O-]		inactive
CC(NCCO)C(=O)C12CC3CC(CC(C3)C1)C2 (stereo not given)	2.03%	
CN(C)S(=O)(=O)N1CCC(CCCC2CCN(S(=O)(=O)N(C)C)CC2)CC1		inactive
CN1CCN(c2nc(-c3cccnc3)nc3ccccc23)CC1	6.08%	
C[C@@H]1NC(=O)[C@H](CCC(N)=O)NC(=O)c2cc([N+](=O)[O-])cc(I)c2NCCC[C@@H](C(N)=O)NC1=O		inactive
O=C(COC(=O)c1cc(=O)[nH]c2ccccc12)Nc1cccc(S(=O)(=O)N2CCOCC2)c1		inactive
CN(Cc1ccccc1)C(=O)c1cccc(N2C(=O)NC3CC2(C)Oc2ccccc23)c1 (stereo not given)	1.36%	
CCCCCCn1c(SCC(=O)Nc2cc(C)on2)nc2ccccc2c1=O	1.35%	
NC(=O)c1ccc(NC(=O)CSc2nc3ccccc3c(=O)n2CCCN2CCOCC2)cc1	3.3%	
